Each structure is given as a SMILES string. The whole screen tested about 87,000 compounds, of which about 540 (0.62%) were called active. The sample holds actives, similar compounds and a random draw of the others, so the mix is not that of the screen. How the calls were made is not given here. Entries with a potency or affinity are not part of this list.

This experiment can be described thus: MT1-MMP gene expression reporter suppression – cell-based, luciferase reporter, luminescence (AID 618).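 Further: actives suppress MT1-MMP promoter-driven transcription so potencies describe inhibitors.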 Particulars: MT1-MMP promoter luciferase reporter cells. For orientation: Reporter assays use an easily measured gene product as a stand-in for the process of interest.
For `Fc1ccc(Nc2nc(N3CCOCC3)c3ccccc3n2)cc1`, the molecule was classed as inactive. As for `CCc1ccc(-c2nc(-c3ccncc3)no2)cc1`, the entry is “inactive”; as for `COc1ccccc1N1CCN(C(=O)CSc2nc(-c3ccco3)cc(C(F)(F)F)n2)CC1`, “inactive”; as for `Cc1ccc(C)c(OCCCC(=O)O)c1`, “inactive”. As for `O=C(Nc1ccccc1)c1cc2ccccc2o1`, the entry is “inactive”. In the case of `Cc1cccc(NC(=O)CCc2ccc(C)o2)c1`, the outcome was inactive.

Consider `CCCCOc1ccccc1C1CC(=O)NC2=C1C(=O)CCC2` (configuration not stated), for which the molecule was classed as active. Turning to `Cc1nc(CC(=O)c2c(C)cc(O)cc2O)cs1`, the call was inactive. Under `Cc1ccc(C(=O)NNC(=O)Cc2ccccc2)cc1` stands “inactive”. For `NC(=O)c1cnn2c(C(F)(F)F)cc(-c3ccc(F)cc3)nc12`, the molecule was called inactive. On to `Cc1cc(N/C=C/C(=O)c2ccc(Br)cc2)no1`, for which the call was inactive. `COc1cccc(C2NC(=O)NC(C)=C2C(=O)OCCSC)c1OC` (configuration not stated): the outcome was inactive. In the case of `COc1ccc(C(=O)Nc2ccc(C)cn2)c(OC)c1`, the call was active. Consider `O=C(O)Cc1ccc(NC(=O)c2ccc(NC(=O)c3ccco3)cc2)cc1`, for which the result was inactive. `O=C(CCCSc1nnc(-c2cccs2)n1CC1CCCO1)c1ccccc1` (configuration not stated): the result was inactive. As for `O=C(c1ccco1)N1c2ccccc2Sc2ccccc21`, the entry is “inactive”. On to `O=c1c2ccccc2nc2n1CCC2`, for which the result was inactive.

Take `Cc1ccc(N(C(C)C(=O)N2CCC(C)CC2)S(C)(=O)=O)cc1C` (configuration not stated): the outcome was inactive. Take `Cc1cc(NC(=O)c2ccc(Cl)cc2)no1`: the outcome was inactive. Consider `CC(C)(C)c1ccc(OCC(=O)Nc2ccc(-c3nc4cccnc4o3)cc2)cc1`, for which the molecule was classed as inactive.

Take `Cc1cccc(N=C2NN=C(c3ccc4c(c3)OCCO4)CS2)c1`: the molecule was called inactive.

`CC(C)CCNC(=O)C1C2C=CC3(CN(Cc4ccccc4Cl)C(=O)C13)O2` (configuration not stated): the result was inactive. Consider `Brc1ccc(-c2nc(N/N=C/c3cccnc3)c3ccccc3n2)cc1`, for which the molecule was classed as inactive.

In the case of `COc1cccc(-c2nc(-c3ccccn3)no2)c1OC`, the call was inactive. As for `O=C(CN(CC1CCCO1)C(=O)CCC(=O)Nc1nccs1)NCc1ccc2c(c1)OCO2` (configuration not stated), the entry is “inactive”; as for `O=c1ccc2ccc(OCc3nnc(-c4ccccc4Br)o3)cc2o1`, “inactive”; as for `Cc1cc(N2CCCC2=O)cc(C)c1S(=O)(=O)NCCOc1ccc(C(C)(C)C)cc1`, “inactive”. Turning to `O=C(CNC(=O)C1CCCCC1)NCCCO`, the molecule was classed as inactive.

For the molecule `Cc1ccc(SCc2nc(-c3ccccc3)no2)cc1`, the molecule was called inactive. As to `N#C/C(=C\c1ccc[nH]1)Sc1nc2ccccc2s1`, the call was inactive.

In the case of `CCC(=O)Nc1cc2nn(-c3ccccc3)nc2cc1Cl`, the molecule was classed as active. As to `CCOC(=O)c1cc(-c2ccccc2)n(CC(=O)N2CCCC2)c1C`, the result was inactive. As for `CCC/C(O)=C1\C(=O)CC(C)(C)CC1=Nc1ccccc1OC`, the entry is “inactive”; as for `Cc1ccccc1-n1nc(C(=O)c2cccs2)cc(-c2nc3ccccc3[nH]2)c1=N`, “inactive”. As for `O=C(Nc1ccc(NC(=O)C2CC2)nc1)c1ccco1`, the molecule was classed as inactive. Turning to `COc1ccccc1NC(=O)c1ccc(COc2ccccc2OC)o1`, the molecule was called inactive.

In the case of `O=C(O)c1cccc(COc2ccc(CO)cc2Cl)c1`, the call was active.

On to `COc1ccccc1C(=O)Nc1ccc2c(c1)OCCO2`, for which the result was inactive.

Consider `CCCNc1ncnc2c1cnn2-c1ccc(OC)cc1`, for which the result was inactive. For the molecule `COc1ccc(CCn2c(C)cc3c(c2=O)C(c2ccc4c(c2)OCO4)C(C#N)=C(N)O3)cc1OC` (configuration not stated), the outcome was inactive.

`CCCn1c(=S)[nH]c2cc(OC)c(OC)cc2c1=O`: the molecule was classed as inactive. For `COCc1nnc(NS(=O)(=O)c2c(C)cc(C)cc2C)s1`, the call was inactive.

As for `Cc1ccc(C(=O)/C=C/Nc2ccccc2C(N)=O)cc1`, the result was inactive. Take `Cc1nc2ccc3nc(NC(=O)C4COc5ccccc5O4)sc3c2s1` (configuration not stated): the call was inactive.

`O=C1CC(=C2c3ccccc3-c3ccccc32)C(=O)N1CCN1CCN(c2ccccc2)CC1`: the molecule was classed as inactive. As for `O=S(=O)(c1ccc2c(c1)nc(COc1ccc(Cl)cc1)n2CC1CCCO1)N1CCOCC1` (configuration not stated), the result was active. As for `Cc1cc(C(=O)Nc2ccc3c(c2)OCCO3)co1`, the entry is “inactive”; as for `CCN1CCN(C(=O)c2cc3cc4ccc(OC)cc4nc3s2)CC1`, “inactive”; as for `CCOC(=O)/C(=C\c1cccnc1)C(=O)c1cc(C(C)=O)c(Nc2ccccc2)s1`, “active”. Under `COc1ccc(-c2nnc3ccc(SCC(=O)N4CCCC4)nn23)cc1` stands “inactive”. As to `Cc1ccc2c(c1)c1c3n2CCN(C(=O)C2CC2)C3CCC1` (configuration not stated), the call was inactive. Turning to `Cc1cc(C)nc(NS(=O)(=O)c2ccc(Br)s2)c1`, the molecule was classed as inactive.

For `C=CCOc1cc(C)nc(-c2ccccc2O)n1`, the molecule was called inactive. As for `COc1ccc(-c2nnc(-c3ccc(N)cc3)o2)cc1`, the entry is “inactive”; as for `Cc1ccc(-c2cc(C(=O)N/N=C/c3ccco3)[nH]n2)cc1`, “inactive”. Under `O=C(CCc1ccccc1)c1ccc2c(c1)OCCCO2` stands “inactive”; under `C=CCn1c(COc2cccc3ccc(C)nc23)nnc1SCC(=O)O`, “inactive”. As to `O=C1CCCCCN1C(=O)c1cccc(C(=O)N2CCCCCC2=O)c1`, the molecule was called inactive. Turning to `CCOC(=O)c1c(C)sc2c1N(C(C)=O)c1cc(Cl)ccc1S2`, the molecule was classed as inactive. As for `CCOC(=O)CSC1=C(C#N)C(c2ccc(C)s2)CC(=O)N1` (configuration not stated), the entry is “active”; as for `O=C(Nc1cccnc1)c1c(F)c(F)c(F)c(F)c1F`, “inactive”; as for `O=c1cc(O)c(-c2ccccc2Cl)c(Cl)[nH]1`, “inactive”. Under `COc1ccc(C2=Nn3c(nnc3-c3ccccc3OC)SC2)cc1OC` stands “active”; under `CCCC(=O)c1ccc(N2CCOCC2)c(F)c1`, “inactive”. Under `CN1C(=O)c2c(sc3c2CC(C)(C)SC3)N2CCN=C12` stands “inactive”; under `CCOC(=O)Cc1csc(NC(=O)c2cc3c(s2)CCCC3)n1`, “inactive”; under `Cc1nnc(NCCc2ccccc2)[nH]c1=O`, “inactive”. Regarding `NS(=O)(=O)c1ccc(Nc2nc(-c3ccc4ccccc4c3)cs2)cc1`, the molecule was called inactive. Turning to `CCc1ccc(NC(=O)c2noc3c2CCCCC3)cc1`, the molecule was called inactive.

On to `Cc1ccc(NC(=O)CN(C)C(=O)CSc2nc3ccccc3c(=O)n2Cc2ccco2)cc1`, for which the molecule was called inactive. For `Cc1ncsc1C(=O)Nc1nc2c(s1)CC(C)CC2` (configuration not stated), the molecule was called inactive. Under `Cc1sc2nc(SCC(=O)NCc3cccs3)[nH]c(=O)c2c1C` stands “inactive”; under `CC(=O)c1cccc(NC(=O)N2CCCC2C(=O)NCc2ccc(F)cc2)c1` (configuration not stated), “inactive”. Take `CCNc1nc(Oc2ccc(=O)[nH]n2)nc(N2CCOCC2)n1`: the result was inactive. In the case of `O=C(NCc1ccco1)C(c1ccccc1)N(C(=O)Cc1cccs1)c1ccccc1` (configuration not stated), the molecule was classed as inactive. Turning to `O=C(Cn1ncc2c(=O)oc3ccccc3c21)NCCN1CCN(c2ccccc2F)CC1`, the call was inactive. Under `COC(=O)c1ccc(OC)c(CSc2nnc(-c3ccc(C(C)(C)C)cc3)o2)c1` stands “inactive”; under `O=S(=O)(c1ccc(N2CCC(c3ccc(Cl)cc3)=N2)cc1)N(CCO)CCO`, “inactive”; under `Clc1ccccc1OCc1nc(-c2ccncc2)no1`, “inactive”. Under `COc1cc(C(=O)N2CCN(c3cccc(C)c3C)CC2)cc(OC)c1OC` stands “active”; under `FC(F)Sc1ccc(N=C2NN=C(c3ccc4c(c3)OCCO4)CS2)cc1`, “inactive”. As for `COc1cccc(Oc2nnnn2-c2ccccc2)c1`, the entry is “inactive”. As to `CN(C)c1nc(N)nc(-c2cccnc2)n1`, the molecule was classed as inactive. On to `COc1cccc(-c2noc(-c3cccnc3)n2)c1`, for which the molecule was classed as inactive. As for `CCOC(=O)c1c(C)oc2cc3c(C(=O)OCC)c(C)oc3cc12`, the entry is “inactive”; as for `Fc1ccc(-c2nc3n(n2)Cc2ccccc2-3)cc1`, “active”. For the molecule `Nc1ccc2c(c1)-c1ccccc1S(=O)(=O)N2`, the molecule was classed as inactive. Under `C=C(C)Cn1c(CCNC(=O)C(C)(C)C)nc2ccccc21` stands “inactive”.

In the case of `CCCC(=O)N1CC(=O)Nc2ccc(F)cc2C1c1ccccc1` (configuration not stated), the call was inactive. For the molecule `COC(=O)c1c(O)c2ccccc2[nH]c1=O`, the molecule was classed as inactive. Turning to `O=C(Nc1ccc(N2CCN(C(=O)c3ccco3)CC2)cc1)c1cccc(F)c1`, the result was inactive. For the molecule `Cc1ccc(-c2nn3c(C)nnc3s2)cc1NC(=O)C(C)C`, the outcome was inactive. As for `Cc1ccc(-c2nnc(SCC(=O)N3CCCC3)o2)cc1C`, the entry is “inactive”.

On to `COc1cccc(-c2cc(C(=O)Nn3cnnc3)c3ccccc3n2)c1`, for which the call was inactive. As for `Cn1cccc1C(=O)OCc1csc(-c2ccccc2)n1`, the entry is “inactive”; as for `CCNc1nnc(-c2ccc(C)cc2)o1`, “inactive”. As for `COc1cc(C)c(C(C)C)cc1S(=O)(=O)n1cnc(C)c1`, the entry is “active”; as for `COc1ccc(C2=NOC(C(=O)NCc3cccs3)C2)cc1` (configuration not stated), “inactive”.

Consider `CCOC(=O)C1=C(C)NC(=O)NC1c1ccccc1Cl` (configuration not stated), for which the result was inactive. As for `COc1ccc2oc(=O)c(-c3nc(C)cs3)cc2c1`, the molecule was classed as inactive. Under `Cc1ccc2oc(Nc3nc(C)cc(C)n3)nc2c1` stands “inactive”; under `COc1cc(CN2CCN(S(=O)(=O)c3ccc(F)cc3)CC2)cc(OC)c1OC`, “inactive”. As for `CCOc1cc(-c2nnc(-c3ccco3)o2)cc(OCC)c1OCC`, the entry is “inactive”; as for `CC(C)N=Cc1c(O)[nH]c2ccccc12`, “inactive”; as for `CCn1cc(C(=O)N2CCCC2)c(=O)c2cc(S(=O)(=O)N(C)C)ccc21`, “inactive”. `O=C(COc1ccc(CO)cc1)Nc1ccc(F)cc1`: the molecule was called inactive. Under `CCOC(=O)c1nn(-c2cc(C(=O)OC)cc(C(=O)OC)c2)cc1O` stands “inactive”; under `COc1ccc(-c2cc3nc(C)cc(NCCO)n3n2)cc1`, “inactive”; under `Cc1nn2c(C(F)(F)F)cc(-c3ccc(Cl)cc3)nc2c1C(=O)N1CCOCC1`, “inactive”. With `CCn1c(=O)c(=O)n(CC)c2cc(S(=O)(=O)Nc3cccc(OC)c3)ccc21`, the molecule was classed as inactive. For `CCn1ncc(Br)c1C(=O)Nc1ccc(Cl)cn1`, the molecule was classed as inactive.

Turning to `Cc1cc(C)n(C(=O)CN2C(=O)c3ccccc3C2=O)n1`, the molecule was called inactive. Under `N#C/C(=C/c1ccc(N2CCOCC2)o1)c1nc2ccccc2[nH]1` stands “inactive”; under `Cc1ccc2nc(-c3cccnc3)oc2c1`, “inactive”.

As for `CNC(=O)C1CCCN1S(=O)(=O)c1ccc(OC)cc1` (configuration not stated), the molecule was classed as inactive. In the case of `O=C(Nc1cnccn1)c1ccncc1`, the outcome was inactive. Take `O=C(NCc1ccc2c(c1)OCO2)C1(S(=O)(=O)c2ccccc2)CC1`: the call was inactive.

With `COc1ccc(CC(=O)N2CCC(Nc3nc4ccccc4n3Cc3ccc(F)cc3)CC2)cc1`, the molecule was classed as inactive.

Take `COc1ccccc1N1CCN(C(=O)CN(c2cc(C)cc(C)c2)S(C)(=O)=O)CC1`: the result was inactive. As for `CCCCCn1c(N)c(-c2nc3ccccc3s2)c2c([N+](=O)[O-])nn(C)c(=O)c21`, the result was inactive. With `Cc1nn2c(CN(C(=O)c3ccco3)c3ccccc3)nnc2c2ccccc12`, the molecule was classed as inactive. As for `CC(C)COc1ccc(-c2nnc(-c3ccco3)o2)cc1`, the entry is “inactive”.

The record behind these values is PubChem BioAssay AID618 (Sanford-Burnham Center for Chemical Genomics, 2007).
